Unmarked numbers belong to inactive results. Inconclusive results are not listed. Where a call stands in place of a potency, no number is given. Calls of active or inactive are those of the source. Unless noted, the call rests on the fitted dose curve; in most records, active means well fitted curve in the direction sought with a large enough effect; inconclusive means small, poorly fitted or top-dose-only effect, or another doubt; inactive means no such curve, though single readings can be large; an effect the other way counts as inactive or inconclusive.
Columns and labels:
[1] = Validation of Assay for Modulators of Lamin A Splicing (AID 1459; active means well fitted curve in the direction sought with a large enough effect in the signal ratio; the % refers to the signal ratio;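 further: cells exposed to compound for two days before reading; ratio rise marks activators and ratio drop marks inhibitors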)
How it was run: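 S3 HeLa cells stably expressing a lamin A-EGFP splicing minigene and DsRed2 were seeded at 600 cells/well in Opti-MEM with 2% FBS, pin-dosed, and incubated 48 hrs at 37 °C, 5% CO2. Laser-scanning cytometry (488 nm) gave GFP/RFP total intensity ratio.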

[2] = target: DNA repair nuclease/redox regulator APEX1 (Homo sapiens) (UniProt P27695); assay: qHTS Validation Assay for Inhibitors of the Human Apurinic/apyrimidinic Endonuclease 1 (APE1) (AID 1705;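 further: TAMRA fluorescence gain over two minutes as APE1 cuts a quenched THF abasic duplex; series mostly up to about 57 µM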)
How it was run: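 Human APE1 was preincubated with compound for 15 min at room temperature, then 50 nM (final) THF-abasic double-stranded DNA substrate bearing 5'-TAMRA and 3'-BHQ-2 was added. Incision-driven fluorescence rise (ex 525/em 598 nm) was read kinetically.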

[3] = Counterscreen for APE1 Inhibitors: Fluorescent Dye Displacement Validation Assay (AID 1707)
How it was run: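 Thiazole Orange (250 nM) bound to 50 nM TAMRA-labelled dsDNA with tetrahydrofuran abasic site; displacement by DNA-binding compounds lowers fluorescence. Buffer 50 mM Tris-HCl pH 7.5, 50 mM NaCl, 2 mM MgCl2, 0.01% Tween-20; endpoint read at 480/540 nm.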

[4] = target: Endonuclease 4 (Escherichia coli (strain K12)) (UniProt P0A6C1); assay: Counterscreen for APE1 Inhibitors: qHTS Validation Assay for Inhibitors of Endonuclease IV (AID 1708)
How it was run: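 Cleavage of a quenched abasic-site DNA duplex (50 nM, 5'-TAMRA, 3'-BHQ-2) by 2 nM enzyme is followed as fluorescence increase. Compounds are preincubated with enzyme 15 min at room temperature before substrate addition.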

[5] = qHTS for differential inhibitors of proliferation of Plasmodium falciparum line 3D7 (AID 1876); further: potency means the concentration at half of the fitted maximal effect
[6] = qHTS for differential inhibitors of proliferation of Plasmodium falciparum line Dd2 (AID 1882); settings: Potency: Plasmodium falciparum Dd2 proliferation inhibition;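 further: series mostly up to about 29 µM; compound exposure of 72 h on infected erythrocytes; nearly all actives have a fitted effect of over 65% in size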
How it was run: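 SYBR Green I DNA fluorescence read-out, ex 485/em 535 nm. Signals were normalized to 0.29 uM artemisinin and DMSO wells, then corrected using vehicle-only plates flanking each stack. Parasite growth ran 72 h in erythrocytes before lysis.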

[7] = target: Ferritin light chain (Equus caballus) (UniProt P02791); assay: qHTS Validation Assay for Identification of Novel General Anesthetics (AID 2323); further: series mostly up to about 77 µM
How it was run: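 Competitive displacement of profluorescent 1-aminoanthracene (1-AMA, 50% saturated solution in PBS) from 10 uM horse-spleen apoferritin. Compounds incubated 10 min at room temperature; fluorescence read at 380 nm excitation/535 nm emission, normalized to free 1-AMA and complex, fitted with four-parameter Hill equation.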

[8] = target: ATP-dependent DNA helicase Q1 (Homo sapiens) (UniProt P46063); assay: qHTS Validation Assay for Inhibitors of RecQ-Like Dna Helicase 1 (RECQ1) (AID 2353)
How it was run: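 50 nM RECQ1T1 preincubated 15 min with compound in Tris pH 8.0 buffer with MgCl2, DTT, Tween-20 and 2.5 ug/ml poly(dI-dC); started with 200 nM TAMRA/BHQ-2 forked duplex and 2 mM ATP. Unwinding read as fluorescence (525/598 nm), two reads 2 h apart.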

[9] = Validation screen for small molecules that induce DNA re-replication in MCF 10A normal breast cells (AID 463097); further: nearly all actives have a fitted effect of over 60% in size
How it was run: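 Readout: Hoechst nuclear fluorescence intensity, 405 ex / 500-530 em, by scanning plate imager; re-replication scored as increase in nuclei with elevated DNA content. Cells exposed to compound 48 hr, 37 C, 5% CO2 beforehand.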

[10] = Quantitative high throughput screen for delayed death inhibitors of the malarial parasite plastid, 96 hour incubation (AID 488745); further: nearly all actives have a fitted effect of over 70% in size; further: potency means the concentration at half of the fitted maximal effect
How it was run: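 P. falciparum carrying an integrated firefly luciferase reporter, grown in erythrocytes (2% hematocrit, 0.1% parasitemia final) in RPMI 1640/0.5% Albumax, was exposed to compound for 96 h (two generations) at 37 C, 5% CO2. Luminescence decrease indicated growth inhibition.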

[11] = Quantitative high throughput screen for delayed death inhibitors of the malarial parasite plastid, 48 hour incubation (AID 488752); further: nearly all actives have a fitted effect of over 65% in size; further: potency means the concentration at half of the fitted maximal effect
How it was run: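 Erythrocytes infected with P. falciparum carrying an integrated firefly luciferase reporter (2% hematocrit, 0.1% parasitemia final) were exposed to compounds in RPMI 1640/0.5% Albumax for 48 h at 37 C, 5% CO2. Growth inhibition was scored as reduced luminescence.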

[12] = target: M-phase phosphoprotein 8 (Homo sapiens) (UniProt Q99549); assay: qHTS Validation Assay for Inhibitors for MPP8 Chromodomain Interactions with Methylated Histone Tails (AID 488949); further: nearly all actives have a fitted effect of over 55% in size; further: potency means the concentration at half of the fitted maximal effect
How it was run: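 MPP8 (50 nM) was preincubated with biotinylated H3(1-18)K9me3 peptide (50 nM) in PBS pH 7.4, 0.01% Tween-20 for 30 min at room temperature, then with compounds for 30 min; binding was detected by AlphaScreen.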

[13] = target: Transient receptor potential cation channel subfamily V member 1 (Homo sapiens) (UniProt Q8NER1); assay: HTS Assay for Compounds that Act as Enhancers of the Vanilloid Receptor 1 (AID 488979)
How it was run: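 TRPV1 cells loaded with Fluo-8 calcium dye; compound added and Ca2+ signal (ex 480/em 520 nm) followed 3 min, then capsaicin at EC20 added and read 2 more min to detect enhancement.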

[14] = target: Thyrotropin receptor (Homo sapiens) (UniProt P16473); assay: qHTS Assay for Antagonists of the Thyroid Stimulating Hormone Receptor (AID 488980); further: series mostly up to about 58 µM
How it was run: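 HEK293 cells transfected with human TSHR, suspended in HEPES-buffered HBSS with 70 uM RO 20-1724, were treated with compounds plus TSH at EC80 (4 nM final). cAMP was measured by competitive HTRF (cryptate anti-cAMP antibody, cAMP-d2 acceptor).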

[15] = target: Galactokinase (Homo sapiens) (UniProt P51570); assay: qHTS Validation Assay for Inhibitors of Human Galactokinase (GALK) (AID 493189)
How it was run: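 GALK (5 nM) with 35 uM ATP and 100 uM galactose in HEPES pH8.0, MgCl2, NaCl, DTT, BSA; 1 h at room temperature. Residual ATP read by Kinase-Glo Plus luminescence after 10 min.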

[16] = target: Thyrotropin-releasing hormone receptor (Homo sapiens) (UniProt P34981); assay: qHTS for Small Molecule Agonists and Allosteric Enhancers of Human TRH Receptor: Validation Screen for Agonists (AID 493127;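 active means calcium activation more than 3 SD above the typical response in the agonist read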;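 further: intracellular calcium rise by fluo-8 fluorescence before TRH EC20 addition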); settings: TRH receptor agonist cell assay; at 2 µM; hits give high values
How it was run: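 TRHR-expressing cells were plated overnight in serum-containing medium, then loaded with fluo-8 calcium dye at room temperature for 30 min–1.5 h. After a 10 s baseline, compound was pin-transferred and calcium fluorescence (ex 480/em 530) read kinetically for agonist response.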

[17] = target: Voltage-gated inwardly rectifying potassium channel KCNH2 (Homo sapiens) (UniProt Q12809); assay: qHTS Assay for Small Molecule Inhibitors of the Human hERG Channel Activity (AID 588834);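 further: lower thallium flux fluorescence means stronger hERG block; nearly all actives have a fitted effect of over 50% in size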; further: potency means the concentration at half of the fitted maximal effect
How it was run: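 U2OS cells transduced with hERG via BacMam (MOI ~100), plated 2000/well, loaded with FluxOR thallium dye, compound ~10 min, then stimulation buffer; fluorescence decrease read kinetically; AC50 from Hill fits.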

Ferritin light chain (Equus caballus), sequence (P02791 2-175 limits assumed): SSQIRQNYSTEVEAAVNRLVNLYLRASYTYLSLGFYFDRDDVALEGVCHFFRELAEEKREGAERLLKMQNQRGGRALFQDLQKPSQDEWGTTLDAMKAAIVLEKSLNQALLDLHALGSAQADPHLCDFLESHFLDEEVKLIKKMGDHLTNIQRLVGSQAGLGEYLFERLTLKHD
Thyrotropin-releasing hormone receptor (Homo sapiens), sequence (P34981 whole entry, looked up): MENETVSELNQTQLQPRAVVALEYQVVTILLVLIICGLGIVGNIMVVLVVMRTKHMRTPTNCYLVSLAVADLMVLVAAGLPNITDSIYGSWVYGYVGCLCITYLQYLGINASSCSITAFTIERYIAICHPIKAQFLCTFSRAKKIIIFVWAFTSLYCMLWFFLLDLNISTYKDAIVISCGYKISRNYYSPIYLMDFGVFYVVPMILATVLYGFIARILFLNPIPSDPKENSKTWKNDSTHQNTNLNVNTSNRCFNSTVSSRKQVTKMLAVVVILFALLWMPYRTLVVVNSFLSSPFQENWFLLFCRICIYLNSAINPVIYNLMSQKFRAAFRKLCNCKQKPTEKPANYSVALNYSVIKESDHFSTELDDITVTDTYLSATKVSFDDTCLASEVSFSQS
ATP-dependent DNA helicase Q1 (Homo sapiens), sequence (P46063 whole entry, looked up): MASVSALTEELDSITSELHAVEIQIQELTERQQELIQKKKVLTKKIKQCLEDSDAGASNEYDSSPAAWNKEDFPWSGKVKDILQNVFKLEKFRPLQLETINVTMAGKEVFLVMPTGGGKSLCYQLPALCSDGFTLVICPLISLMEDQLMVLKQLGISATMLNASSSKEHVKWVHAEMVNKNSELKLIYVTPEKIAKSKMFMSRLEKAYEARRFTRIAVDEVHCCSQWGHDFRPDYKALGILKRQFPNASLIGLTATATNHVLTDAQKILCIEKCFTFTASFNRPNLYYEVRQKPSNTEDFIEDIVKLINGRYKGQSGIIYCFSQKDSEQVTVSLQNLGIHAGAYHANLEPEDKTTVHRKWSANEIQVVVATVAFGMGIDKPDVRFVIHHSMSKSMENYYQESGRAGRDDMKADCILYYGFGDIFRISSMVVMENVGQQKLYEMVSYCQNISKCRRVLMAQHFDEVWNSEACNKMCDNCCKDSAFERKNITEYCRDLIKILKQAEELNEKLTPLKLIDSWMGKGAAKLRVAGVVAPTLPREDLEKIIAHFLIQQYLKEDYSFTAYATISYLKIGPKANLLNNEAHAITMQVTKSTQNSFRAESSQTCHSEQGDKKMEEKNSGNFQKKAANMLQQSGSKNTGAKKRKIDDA
Thyrotropin receptor (Homo sapiens), sequence (P16473 whole entry, looked up): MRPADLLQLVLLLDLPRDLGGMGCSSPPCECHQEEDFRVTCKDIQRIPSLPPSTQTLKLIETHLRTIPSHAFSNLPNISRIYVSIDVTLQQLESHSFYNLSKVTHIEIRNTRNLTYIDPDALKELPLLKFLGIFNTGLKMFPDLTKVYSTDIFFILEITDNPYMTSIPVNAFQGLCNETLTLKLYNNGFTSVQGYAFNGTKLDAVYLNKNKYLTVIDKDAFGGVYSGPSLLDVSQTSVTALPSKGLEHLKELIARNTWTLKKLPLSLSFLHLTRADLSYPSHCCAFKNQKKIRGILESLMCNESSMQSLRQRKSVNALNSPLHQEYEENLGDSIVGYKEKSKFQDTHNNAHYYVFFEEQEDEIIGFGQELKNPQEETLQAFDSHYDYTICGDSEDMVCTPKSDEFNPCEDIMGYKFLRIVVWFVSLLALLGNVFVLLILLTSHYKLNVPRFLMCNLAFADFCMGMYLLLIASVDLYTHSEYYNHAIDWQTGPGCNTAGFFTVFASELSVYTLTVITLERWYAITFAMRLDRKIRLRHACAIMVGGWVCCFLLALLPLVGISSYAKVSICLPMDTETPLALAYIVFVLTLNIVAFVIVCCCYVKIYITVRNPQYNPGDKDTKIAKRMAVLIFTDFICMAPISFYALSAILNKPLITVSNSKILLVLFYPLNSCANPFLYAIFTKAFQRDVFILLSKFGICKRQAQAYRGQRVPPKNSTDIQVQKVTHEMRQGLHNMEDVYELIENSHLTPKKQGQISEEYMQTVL
DNA repair nuclease/redox regulator APEX1 (Homo sapiens), sequence (P27695 whole entry, looked up): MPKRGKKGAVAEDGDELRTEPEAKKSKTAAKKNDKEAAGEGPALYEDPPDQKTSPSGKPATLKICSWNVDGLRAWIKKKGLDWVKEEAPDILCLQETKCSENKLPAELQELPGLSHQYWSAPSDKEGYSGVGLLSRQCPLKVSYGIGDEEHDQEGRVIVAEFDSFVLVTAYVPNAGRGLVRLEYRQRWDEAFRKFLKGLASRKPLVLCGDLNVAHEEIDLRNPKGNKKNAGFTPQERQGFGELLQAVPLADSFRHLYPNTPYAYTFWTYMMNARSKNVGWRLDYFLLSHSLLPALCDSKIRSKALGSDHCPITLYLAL
Voltage-gated inwardly rectifying potassium channel KCNH2 (Homo sapiens), sequence (Q12809 whole entry, looked up): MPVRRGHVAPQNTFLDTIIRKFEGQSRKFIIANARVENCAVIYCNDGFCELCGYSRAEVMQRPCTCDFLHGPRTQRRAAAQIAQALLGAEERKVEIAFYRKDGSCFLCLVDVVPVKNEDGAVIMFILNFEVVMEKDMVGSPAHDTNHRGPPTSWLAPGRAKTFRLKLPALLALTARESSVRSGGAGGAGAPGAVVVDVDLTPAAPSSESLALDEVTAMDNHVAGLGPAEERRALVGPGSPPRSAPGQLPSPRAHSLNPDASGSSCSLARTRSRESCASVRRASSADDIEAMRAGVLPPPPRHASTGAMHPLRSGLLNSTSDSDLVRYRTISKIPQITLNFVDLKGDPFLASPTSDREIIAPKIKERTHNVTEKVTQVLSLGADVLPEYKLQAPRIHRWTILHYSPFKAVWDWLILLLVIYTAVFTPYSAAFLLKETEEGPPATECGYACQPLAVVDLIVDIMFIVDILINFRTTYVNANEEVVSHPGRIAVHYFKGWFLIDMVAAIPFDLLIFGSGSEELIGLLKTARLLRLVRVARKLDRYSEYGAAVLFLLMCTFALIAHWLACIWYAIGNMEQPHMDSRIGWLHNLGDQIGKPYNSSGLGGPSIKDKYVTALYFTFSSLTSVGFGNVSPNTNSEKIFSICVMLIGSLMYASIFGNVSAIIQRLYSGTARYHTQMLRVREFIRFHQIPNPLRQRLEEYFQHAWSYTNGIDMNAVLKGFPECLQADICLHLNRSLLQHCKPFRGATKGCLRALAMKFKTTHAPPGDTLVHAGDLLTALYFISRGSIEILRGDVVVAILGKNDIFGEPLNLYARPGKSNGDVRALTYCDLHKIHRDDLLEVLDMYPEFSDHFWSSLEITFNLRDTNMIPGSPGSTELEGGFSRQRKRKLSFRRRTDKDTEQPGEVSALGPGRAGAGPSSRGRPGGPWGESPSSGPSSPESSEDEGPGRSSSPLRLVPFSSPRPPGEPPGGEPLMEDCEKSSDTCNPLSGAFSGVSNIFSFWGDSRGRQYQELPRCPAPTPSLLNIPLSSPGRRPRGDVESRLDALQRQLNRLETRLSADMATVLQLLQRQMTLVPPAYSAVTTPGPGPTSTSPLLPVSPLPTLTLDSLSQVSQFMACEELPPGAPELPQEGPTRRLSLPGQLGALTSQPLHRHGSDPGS
Transient receptor potential cation channel subfamily V member 1 (Homo sapiens), sequence (Q8NER1 whole entry, looked up): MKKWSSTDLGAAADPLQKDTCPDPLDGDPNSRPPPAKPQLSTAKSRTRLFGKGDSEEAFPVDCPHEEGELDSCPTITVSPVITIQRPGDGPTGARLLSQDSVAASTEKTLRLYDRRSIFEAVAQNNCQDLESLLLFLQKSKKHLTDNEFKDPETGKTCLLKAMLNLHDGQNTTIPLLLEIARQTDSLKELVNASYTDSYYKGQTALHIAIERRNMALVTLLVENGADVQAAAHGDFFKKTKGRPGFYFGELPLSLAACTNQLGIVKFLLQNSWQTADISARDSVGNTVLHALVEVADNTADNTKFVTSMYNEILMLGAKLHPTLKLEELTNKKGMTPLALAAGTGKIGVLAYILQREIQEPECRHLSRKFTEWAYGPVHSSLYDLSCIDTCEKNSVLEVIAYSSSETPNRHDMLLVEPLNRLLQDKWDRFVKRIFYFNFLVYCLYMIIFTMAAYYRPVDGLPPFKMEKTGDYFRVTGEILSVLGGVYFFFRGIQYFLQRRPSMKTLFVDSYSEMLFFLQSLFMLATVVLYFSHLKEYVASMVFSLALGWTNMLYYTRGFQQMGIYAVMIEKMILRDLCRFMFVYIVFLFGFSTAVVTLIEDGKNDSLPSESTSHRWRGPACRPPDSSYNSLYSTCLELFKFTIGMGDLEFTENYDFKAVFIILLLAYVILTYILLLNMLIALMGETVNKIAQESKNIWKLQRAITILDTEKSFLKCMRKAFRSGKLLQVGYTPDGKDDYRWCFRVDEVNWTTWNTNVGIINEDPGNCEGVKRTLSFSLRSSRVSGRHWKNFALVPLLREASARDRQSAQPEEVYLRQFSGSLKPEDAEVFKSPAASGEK
Galactokinase (Homo sapiens), sequence (P51570 whole entry, looked up): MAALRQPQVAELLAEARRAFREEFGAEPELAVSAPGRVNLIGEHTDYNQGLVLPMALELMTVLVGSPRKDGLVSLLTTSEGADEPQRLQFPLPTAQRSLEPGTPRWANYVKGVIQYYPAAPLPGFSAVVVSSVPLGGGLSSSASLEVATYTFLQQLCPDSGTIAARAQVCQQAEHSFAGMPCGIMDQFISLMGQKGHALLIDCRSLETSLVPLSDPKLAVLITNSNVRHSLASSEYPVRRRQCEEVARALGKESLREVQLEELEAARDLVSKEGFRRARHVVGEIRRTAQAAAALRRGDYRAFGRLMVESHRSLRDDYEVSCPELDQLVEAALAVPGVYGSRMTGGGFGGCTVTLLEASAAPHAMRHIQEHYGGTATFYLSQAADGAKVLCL

| Compound | outcome [1] | Potency [2] | Potency [3] | outcome [4] | Potency [5] | Potency [6] | outcome [7] | Potency [8] | outcome [9] | Potency [10] | Potency [11] | Potency [12] | outcome [13] | outcome [14] | outcome [15] | activation [16] | Potency [17] |
| --- | --- | --- | --- | --- | --- | --- | --- | --- | --- | --- | --- | --- | --- | --- | --- | --- | --- |
| COc1ccc(CCNC[C@@H](O)c2ccc(O)cc2)cc1OC | inactive | inactive | inactive | inactive | inactive | inactive | inactive | inactive | inactive | inactive | inactive | inactive | inactive | inactive | inactive | – | – |
| CNC(=O)[C@H]1O[C@@H](n2cnc3c(NCc4ccc(N)cc4)ncnc32)[C@H](O)[C@H]1O | inactive | inactive | inactive | – | inactive | inactive | inactive | inactive | inactive | inactive | inactive | inactive | inactive | inactive | inactive | -0.312% | inactive |
| NC(=S)NCCCC(N)C(=O)O (stereo not given) | inactive | inactive | inactive | inactive | inactive | inactive | inactive | inactive | inactive | inactive | inactive | 20 µM (active) | inactive | inactive | inactive | -0.25% | – |
| CN1C[C@H](C(=O)N[C@]2(C)O[C@@]3(O)C4CCCN4C(=O)[C@H](Cc4ccccc4)N3C2=O)C[C@@H]2c3cccc4[nH]cc(c34)C[C@H]21 (stereo not given in full) | inactive | inactive | inactive | – | – | – | inactive | inactive | – | 2.94 µM (active) | 2.33 µM (active) | – | inactive | inactive | inactive | 0.625% | 11.2 µM (active) |
| CCCCC#Cc1nc(N)c2ncn([C@@H]3O[C@H](C(=O)NCC)[C@@H](O)[C@H]3O)c2n1 | inactive | inactive | inactive | – | 8.91 µM (active) | – | inactive | inactive | inactive | 13.1 µM (active) | – | inactive | inactive | inactive | inactive | -0.438% | inactive |
| NC(=S)c1ccc[n+]([C@@H]2O[C@@H](COP(=O)([O-])OP(=O)(O)OC[C@H]3O[C@@H](n4cnc5c(N)ncnc54)[C@H](OP(=O)(O)O)[C@H]3O)C(O)C2O)c1 (stereo not given in full) | inactive | inactive | inactive | inactive | inactive | inactive | inactive | inactive | inactive | inactive | inactive | – | inactive | inactive | inactive | -0.0625% | inactive |
| CCCCCCCCCCCCCCC/C=C/[C@@H](O)[C@H](NC(=O)CCCCCCCCCCCCC)OC (tested in a mixture with another compound) | inactive | inactive | inactive | inactive | inactive | inactive | inactive | inactive | inactive | inactive | inactive | inactive | inactive | inactive | inactive | 1.19% | inactive |
| OC[C@H]1O[C@@H](n2cnc3c(N[C@H]4CC5CCC4C5)ncnc32)[C@H](O)[C@@H]1O (stereo not given in full) | inactive | inactive | inactive | inactive | inactive | inactive | inactive | inactive | inactive | inactive | inactive | inactive | inactive | inactive | inactive | 0.875% | inactive |
| C[C@H]1CC2[C@@H]3CCC4=CC(=O)C=C[C@]4(C)[C@@]3(Cl)[C@@H](O)C[C@]2(C)[C@@]1(O)C(=O)CO (stereo not given in full) | inactive | inactive | inactive | inactive | inactive | inactive | inactive | inactive | inactive | inactive | inactive | inactive | inactive | inactive | inactive | 0.25% | inactive |
